Laboratory results taken from the supplement of paper PMC9492666.

What follows are compounds tested on HCC1937 (assay: relative cell viability, compound alone, vs DMSO (fraction of DMSO control); higher = less growth inhibition). Settings: 72 h.
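Further: viability read out with the CCK-8 kit in 96-well plates, screening a set of 303 compounds acting on lipid metabolism targets.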

Compound | relative cell viability
C=C(C)[C@@H]1CC[C@]2(CO)CC[C@]3(C)[C@H](CC[C@@H]4[C@@]5(C)CC[C@H](O)C(C)(C)[C@@H]5CC[C@]43C)[C@@H]12 [Betulin] | 0.886
O=C(/C=C/c1ccc(/C=C/C(=O)Nc2ccc(C3=NCCN3)cc2)cc1)Nc1ccc(C2=NCCN2)cc1 | 0.772
Cc1ccc(Oc2nc3cc(-c4ccc(-c5ccccc5)cc4)c(Cl)cc3[nH]2)cc1C(=O)O | 0.95
COP(=O)(OC)OC(c1ccc(Cl)cc1)P(=O)(OC)OC (stereo not drawn) [Mifobate] | 1.18
O=C(NNc1ccccc1)c1ccncc1 [PluriSln 1] | 0.925
Cc1nc2ccc(C(=O)N3CCC4(CC3)CC(=O)c3c(cnn3C(C)C)C4)cc2[nH]1 | 0.71
CC(C)C1=CC2=CC[C@@H]3[C@](C)(CCC[C@@]3(C)C(=O)O)[C@H]2CC1 [Abietic Acid] | 1.02
CN(C)C(=N)NC(=N)N [Metformin] | 0.646
